Results on 23 compounds are retold here after PubChem BioAssay.

The target in experiment [1] is Nuclear receptor coactivator 3 (Homo sapiens) (UniProt Q9Y6Q9). Nature of the experiment: SRC3 coactivator transcriptional activity inhibitors, confirmation, cell-based, luminescence, quadruplicate (AID 588792;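 active = mean inhibition over 43.08%, the solvent-only control mean plus 3 SD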;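 also: 0% = DMSO treated cells and 100% = gossypol at 36 µM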). Particulars: HEK293 GAL4-SRC3 luciferase reporter, at 3.6 µM, hits give high values.
Chain of Nuclear receptor coactivator 3 (Homo sapiens) (Q9Y6Q9 whole entry, looked up, the tested form may be a part): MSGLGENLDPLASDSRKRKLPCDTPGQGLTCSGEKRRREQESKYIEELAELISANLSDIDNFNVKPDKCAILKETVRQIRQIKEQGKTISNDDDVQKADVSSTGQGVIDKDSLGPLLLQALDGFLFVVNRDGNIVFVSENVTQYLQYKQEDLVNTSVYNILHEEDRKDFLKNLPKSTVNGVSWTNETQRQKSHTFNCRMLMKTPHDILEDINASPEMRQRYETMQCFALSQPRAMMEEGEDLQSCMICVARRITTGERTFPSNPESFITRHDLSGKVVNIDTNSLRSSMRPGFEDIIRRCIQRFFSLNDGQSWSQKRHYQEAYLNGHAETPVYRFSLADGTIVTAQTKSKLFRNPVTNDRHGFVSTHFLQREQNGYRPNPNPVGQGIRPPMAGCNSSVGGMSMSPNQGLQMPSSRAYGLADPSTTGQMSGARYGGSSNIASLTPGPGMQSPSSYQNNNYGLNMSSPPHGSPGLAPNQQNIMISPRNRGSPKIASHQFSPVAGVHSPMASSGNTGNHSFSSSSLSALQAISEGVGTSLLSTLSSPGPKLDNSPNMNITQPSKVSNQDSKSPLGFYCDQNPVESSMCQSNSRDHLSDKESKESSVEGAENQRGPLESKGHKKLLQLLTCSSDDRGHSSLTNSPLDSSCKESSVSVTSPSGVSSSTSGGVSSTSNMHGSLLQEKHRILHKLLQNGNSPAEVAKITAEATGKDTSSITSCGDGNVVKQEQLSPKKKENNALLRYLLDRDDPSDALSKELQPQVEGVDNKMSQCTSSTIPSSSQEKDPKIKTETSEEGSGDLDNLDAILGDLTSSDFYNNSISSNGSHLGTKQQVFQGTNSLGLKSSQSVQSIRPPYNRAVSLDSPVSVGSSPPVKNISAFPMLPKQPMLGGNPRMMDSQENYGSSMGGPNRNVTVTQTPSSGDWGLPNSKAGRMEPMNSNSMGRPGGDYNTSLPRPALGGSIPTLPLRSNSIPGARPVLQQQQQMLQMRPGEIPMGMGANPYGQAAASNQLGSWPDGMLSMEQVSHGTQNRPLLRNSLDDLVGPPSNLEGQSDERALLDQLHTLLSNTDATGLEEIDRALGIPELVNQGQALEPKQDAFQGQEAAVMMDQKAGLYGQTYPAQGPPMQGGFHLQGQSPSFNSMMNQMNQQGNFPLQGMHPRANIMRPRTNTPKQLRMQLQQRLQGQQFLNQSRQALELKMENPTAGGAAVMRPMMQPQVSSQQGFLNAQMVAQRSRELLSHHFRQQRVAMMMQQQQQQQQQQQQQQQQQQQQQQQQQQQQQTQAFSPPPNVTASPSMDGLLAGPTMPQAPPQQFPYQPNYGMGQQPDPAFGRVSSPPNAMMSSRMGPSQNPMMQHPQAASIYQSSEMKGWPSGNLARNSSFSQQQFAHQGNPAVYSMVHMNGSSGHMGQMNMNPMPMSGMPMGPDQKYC
In experiment [2] the test system is transactivating tegument protein VP16 (Human herpesvirus 1), Gal4-VP16 luciferase reporter. Put plainly: VP16 transactivation inhibitors, counter-screen for SRC3 inhibitor project, cell-based, luminescence, high throughput (AID 588794; in the data active = inhibition above about 30%). Particulars: mammalian cells, VP16-driven luciferase reporter luminescence; at 3.6 µM; hits give high values.
In experiment [3] the target is Nuclear receptor coactivator 1 (Homo sapiens) (UniProt Q15788). Put plainly: SRC1 coactivator transcriptional activity inhibitors, confirmation, cell-based, luminescence, quadruplicate (AID 588820).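 Also: 0% = DMSO wells and 100% = gossypol 36 µM treated wells.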 To be noted: HEK293 GAL4-SRC1 luciferase reporter, at 3.6 µM, hits give high values.
Chain of Nuclear receptor coactivator 1 (Homo sapiens) (Q15788 whole entry, looked up, the tested form may be a part): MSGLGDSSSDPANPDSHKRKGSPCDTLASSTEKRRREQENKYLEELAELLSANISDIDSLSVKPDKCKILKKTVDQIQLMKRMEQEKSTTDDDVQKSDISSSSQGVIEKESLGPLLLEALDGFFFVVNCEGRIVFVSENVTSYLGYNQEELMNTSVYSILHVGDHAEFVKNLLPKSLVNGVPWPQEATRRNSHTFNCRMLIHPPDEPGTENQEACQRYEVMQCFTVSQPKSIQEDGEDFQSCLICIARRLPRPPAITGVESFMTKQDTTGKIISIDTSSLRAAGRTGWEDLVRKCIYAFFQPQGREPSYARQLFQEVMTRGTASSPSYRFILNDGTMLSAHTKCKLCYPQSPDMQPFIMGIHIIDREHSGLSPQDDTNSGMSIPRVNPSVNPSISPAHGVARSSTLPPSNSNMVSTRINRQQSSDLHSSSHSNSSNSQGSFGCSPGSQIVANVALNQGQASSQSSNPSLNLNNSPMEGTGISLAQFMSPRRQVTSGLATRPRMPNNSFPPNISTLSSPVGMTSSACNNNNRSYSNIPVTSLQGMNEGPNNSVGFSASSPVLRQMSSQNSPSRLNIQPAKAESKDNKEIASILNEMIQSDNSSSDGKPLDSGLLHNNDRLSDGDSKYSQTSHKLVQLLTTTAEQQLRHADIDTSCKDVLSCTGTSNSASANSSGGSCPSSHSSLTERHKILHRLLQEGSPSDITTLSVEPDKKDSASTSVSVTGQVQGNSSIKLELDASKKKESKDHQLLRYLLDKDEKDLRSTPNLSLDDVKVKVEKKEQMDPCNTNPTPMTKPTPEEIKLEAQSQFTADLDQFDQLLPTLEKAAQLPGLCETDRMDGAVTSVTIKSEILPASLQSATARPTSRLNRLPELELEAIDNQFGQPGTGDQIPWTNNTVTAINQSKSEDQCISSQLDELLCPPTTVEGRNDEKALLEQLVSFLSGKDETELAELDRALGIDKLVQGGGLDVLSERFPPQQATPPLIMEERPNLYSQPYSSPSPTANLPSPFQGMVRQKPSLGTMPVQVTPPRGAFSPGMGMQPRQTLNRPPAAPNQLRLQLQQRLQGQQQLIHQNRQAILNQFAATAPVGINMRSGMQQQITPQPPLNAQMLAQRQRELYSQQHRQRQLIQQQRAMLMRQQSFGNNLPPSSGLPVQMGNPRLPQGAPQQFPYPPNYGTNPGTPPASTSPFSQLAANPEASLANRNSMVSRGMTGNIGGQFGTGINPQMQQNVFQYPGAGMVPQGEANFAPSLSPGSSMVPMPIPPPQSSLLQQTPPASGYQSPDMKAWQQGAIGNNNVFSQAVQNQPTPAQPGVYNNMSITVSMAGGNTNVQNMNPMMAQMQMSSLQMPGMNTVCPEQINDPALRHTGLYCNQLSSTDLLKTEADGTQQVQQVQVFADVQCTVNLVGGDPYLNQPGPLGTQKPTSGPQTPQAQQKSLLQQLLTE
A short description of experiment [4]: VP16 transactivation inhibitors, counter-screen for SRC1 inhibitor project, cell-based, luminescence, high throughput (AID 588824; in the data active = inhibition above about 25%). Particulars: cell-based VP16 transactivation luciferase luminescence; at 3.6 µM; hits give high values.

Values without a mark were called inactive. Activity calls are given as the source filed them.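 The calls were made as follows, unless noted: active = mean inhibition above 46.68%, the untreated control wells mean plus 3 SD; inactive = the rest.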

As to `CCN(CC)c1ccc(/C=N/NC(=O)CNC(=O)C2COc3ccccc3O2)c(O)c1` (configuration not stated), the inhibition in experiment [1] is 24.4%; in experiment [2], 17.7%; in experiment [3], 8.85%; in experiment [4] it was 18.9%.

Regarding `CCCCC(=O)OCC(=O)C1(O)Cc2c(O)c3c(c(O)c2C(OC2CC(NC(=O)C(F)(F)F)C(O)C(C)O2)C1)C(=O)c1c(OC)cccc1C3=O` (configuration not stated), the inhibition in experiment [1] was 26%; in experiment [2], 10.2%; in experiment [3] it was 29.3%; in experiment [4] it was 16.3%.

Turning to `O=C(N/N=C/c1cc([N+](=O)[O-])ccc1O)c1cccc(N2CCCC2=O)c1`, the inhibition in experiment [1] is 15.9%; in experiment [2] it was 14.3%; in experiment [3] it was 34.5%; in experiment [4] it was 4.04%.

`CCc1ccc(-c2cc(C(F)(F)F)n3nc(C(=O)Nc4cnn(Cc5ccc(C)cc5)c4)cc3n2)s1`: the inhibition in experiment [1] was 10.1%; in experiment [2], 9.55%; in experiment [3], -3.69%; in experiment [4], 7.47%.

Take `Cc1cn([C@@H](CCCCNC(=O)OC(C)(C)C)C(=O)NCCCCCCCCCCC(=O)N2CCN(C(=O)OC(C)(C)C)CC2)nn1`: the inhibition in experiment [1] is 12.4%; in experiment [2], 25.6%; in experiment [3] it was 4.04%; in experiment [4], 41.8% (active).

In the case of `Cc1nn(-c2ccccc2)c(Cl)c1C(=O)N1CCN(c2ncnc3c2cnn3-c2ccccc2)CC1`, the inhibition in experiment [1] was 25.8%; in experiment [2], 31.4% (active); in experiment [3] it was 4.61%; in experiment [4] it was 44.9% (active).

Consider `COc1ccc(NC(=O)CN(C)C(=O)C2(c3ccccc3)CCCC2)cc1`, for which the inhibition in experiment [1] is 25.3%; in experiment [2], 8.28%; in experiment [3] it was 25.3%; in experiment [4] it was 4.02%.

On to `Nc1nc(/C=C/c2cccnc2)nc(-c2ccccc2O)n1`, for which the inhibition is -12.6% in experiment [1], 0.59% in experiment [2], -16.8% in experiment [3] and 14.2% in experiment [4].

For `CCN(CC)CCC(=O)Nc1cccc2c1C(=O)c1ccccc1C2=O`, the inhibition in experiment [1] was -12.3%; in experiment [2], 21.1%; in experiment [3], 8.87%; in experiment [4], 25.7% (active).

As to `Cc1cc(C(=O)NNc2ccc(F)cc2)no1`, the inhibition is 9% in experiment [1], 7.33% in experiment [2], -4.64% in experiment [3] and 8.26% in experiment [4].

For `COC(=O)c1ccc2nc(Nc3nc4ccc(F)cc4s3)sc2c1`, the inhibition in experiment [1] is 21.2%; in experiment [2] it was 3.83%; in experiment [3] it was -36.1%; in experiment [4], -19.9%.

In the case of `COc1ccc(Cc2nnc(SCc3ccc([N+](=O)[O-])cc3)o2)cc1`, the inhibition is 26.2% in experiment [1], 15.8% in experiment [2], 19.3% in experiment [3] and 17.4% in experiment [4].

For the compound `COc1ccc2cc3c(N)nn(C(=O)c4ccc(Cl)c([N+](=O)[O-])c4)c3nc2c1`, the inhibition is 70.2% (active) in experiment [1], 39.4% (active) in experiment [2], 56.7% (active) in experiment [3] and 36.5% (active) in experiment [4].

For the compound `COc1ccc2c(c1OC)C(=O)N1c3ccccc3C(=O)N(c3ccc(F)cc3)C21` (configuration not stated), the inhibition was 7.69% in experiment [1], 4.54% in experiment [2], -3.13% in experiment [3] and 3.89% in experiment [4].

As to `COc1cc(/C=N/NC(=Nc2ccc(C)cc2)c2nc3ccccc3s2)ccc1O`, the inhibition is 35.6% in experiment [1], 9.45% in experiment [2], 11.4% in experiment [3] and -38% in experiment [4].

For the compound `Cc1c(Cl)c([N+](=O)[O-])nn1Cc1ccc(C(=O)N/N=C\c2cc(Cl)ccc2O)o1`, the inhibition in experiment [1] was 57.4% (active); in experiment [2], 48.7% (active); in experiment [3] it was 55.5% (active); in experiment [4] it was 52.9% (active).

Regarding `CN=C1S/C(=C\c2cc(C)n(-c3ccccc3F)c2C)C(=O)N1C`, the inhibition in experiment [1] is -15.3%; in experiment [2], -38.2%; in experiment [3], -105%; in experiment [4] it was -68%.

As to `COc1cc(OC)c2nc(C)c3c(c2c1)N(c1ccc(O)cc1)CC3`, the inhibition is 5.19% in experiment [1], 37.7% (active) in experiment [2], 12.8% in experiment [3] and 30.1% (active) in experiment [4].

On to `N=c1c2c(-c3ccccc3)c(-c3ccccc3)n(Cc3ccccc3)c2ncn1CCCn1ccnc1`, for which the inhibition in experiment [1] was 26.8%; in experiment [2], 62.5% (active); in experiment [3] it was 57.4% (active); in experiment [4] it was 62.8% (active).

With `O=[N+]([O-])c1ccc(NC(c2ccccc2)c2ccc3cccnc3c2O)cc1` (configuration not stated), the inhibition was 65% (active) in experiment [1], 58.8% (active) in experiment [2], 65.4% (active) in experiment [3] and 71.2% (active) in experiment [4].

`CN(c1ncnc(N)c1[N+](=O)[O-])C1CCS(=O)(=O)C1` (configuration not stated): the inhibition in experiment [1] is 55.2% (active); in experiment [2] it was 35.7% (active); in experiment [3], 52.7% (active); in experiment [4], 34.1% (active).

Turning to `Cc1cc(C)nc(SCC(=O)Nc2ccnc3ccccc23)n1`, the inhibition was 12.2% in experiment [1], 36.5% (active) in experiment [2], -7.31% in experiment [3] and 31.7% (active) in experiment [4].

As to `Nc1nc(CCl)nc(Nc2cccc3ccccc23)n1`, the inhibition in experiment [1] is 42.7%; in experiment [2], 15.4%; in experiment [3], 16.1%; in experiment [4], 18.8%.
